How the values were obtained:
[1] = molecular target: Tumor necrosis factor receptor superfamily member 10B (Homo sapiens) (UniProt O14763); test: caspase-8 TRAIL sensitization, hit retest, confirmation, cell-based, NB7+caspase-8, with/without TRAIL, luminescence panel (AID 651596); conditions: NB7 neuroblastoma + caspase-8, TRAIL sensitization, luminescence viability, with TRAIL, mean of runs, at 10 µM, stronger effect = higher value
[2] = as above; conditions: NB7 neuroblastoma + caspase-8, without TRAIL, luminescence viability, without TRAIL, mean of runs, at 10 µM

Sequence of Tumor necrosis factor receptor superfamily member 10B (Homo sapiens) (O14763 whole entry, looked up): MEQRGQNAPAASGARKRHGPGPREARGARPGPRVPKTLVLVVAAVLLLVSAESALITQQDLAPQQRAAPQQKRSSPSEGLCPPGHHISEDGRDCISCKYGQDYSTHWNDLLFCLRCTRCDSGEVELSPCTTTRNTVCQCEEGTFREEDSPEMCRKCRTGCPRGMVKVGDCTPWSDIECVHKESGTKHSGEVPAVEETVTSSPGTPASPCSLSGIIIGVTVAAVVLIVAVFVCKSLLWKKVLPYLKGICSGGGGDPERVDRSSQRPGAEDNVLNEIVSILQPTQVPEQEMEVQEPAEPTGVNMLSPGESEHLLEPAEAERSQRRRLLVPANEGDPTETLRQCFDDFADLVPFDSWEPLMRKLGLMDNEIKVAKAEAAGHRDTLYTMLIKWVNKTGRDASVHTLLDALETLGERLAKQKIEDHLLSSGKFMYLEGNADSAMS

Compound	activity [1]	activity [2]
Cc1ccc2nc(-c3ccccn3)[nH]c2c1	81%	83.9%
Nc1nc(CCl)nc(N(c2ccccc2)c2ccccc2)n1	99.3%	98.7%
COc1ccccc1NC(=O)Nc1ccc2c(c1)nnn2C	20.6%	7.6%
O=C(CCl)N(CCc1ccccc1)CCc1ccccc1	99.4%	98.2%
COc1ccc(N2C(N)=NC(N)=NC2(C)C)cc1	78.6%	86.5%
Cc1cccc(NC(=O)c2ccc3c(Cl)c4c(nc3c2)CCCC4)n1	77.1%	80%
C=C(C)c1cc2c(ccc3ccc(=O)oc32)o1	92.6%	91%
Cc1ccc(Nc2nc(N)c3ccccc3n2)cc1C	83%	78%
CN(C)c1ccc(Sc2ccc3nc(N)nc(N)c3c2)cc1	62.9%	73%
N/C(CCS(=O)(=O)c1ccc(Cl)cc1)=N\OC(=O)c1ccccc1C(F)(F)F	94.2%	93.6%
COc1ccccc1C(=O)NNC(=O)c1cccc(O)c1	44.2%	48.4%
Cc1cc(NC(=O)/C=C/c2ccccc2Cl)n(-c2nc3ccccc3[nH]2)n1	78.8%	82.4%
Cc1ccc(-c2nc(N/N=C/c3cccnc3)c3ccccc3n2)cc1	94.3%	88.2%
Cc1cccc(Nc2nc(N)nc(CCl)n2)c1C	99%	98.3%
COCCn1c(C)cc(C(=O)COC(=O)c2ccc(Cl)c(S(N)(=O)=O)c2)c1C	52%	52.4%
CCOc1cc(NC2CS(=O)(=O)CC2O)c(OCC)cc1NC(=O)c1ccccc1 (configuration not stated)	-26.1%	-33.2%
COc1ccc(Cn2c(SCc3ccc(C)cc3)nc3cc(OC)c(OC)cc3c2=N)cc1Cl	99%	99.3%
COc1ccc(Nc2nc(N)nc(CCl)n2)cc1	99.1%	98.3%
c1ccc(-c2nnc3sc(CN4CCC5(CC4)OCCO5)cn23)cc1	57.7%	60.9%
Cc1ccc2cc(NC(=O)c3cccc(F)c3)ccc2n1	21.3%	10.6%
Cc1ccc(C(C)C)c(OCC(=O)Nc2ccc3c(c2)nc(CCN2CCCCC2)n3C)c1	7.92%	39.4%
CN(C)CCNC(=O)c1cc2c(s1)-c1ccc(Cl)cc1SC2	99%	99.5%
COc1cc2c(cc1OC)C(c1ccccc1)N(C(=O)CCl)CC2 (configuration not stated)	98.3%	92.4%
N#Cc1c(C#N)c(SSc2c(C#N)c(C#N)c(N)n2-c2ccccc2)n(-c2ccccc2)c1N	-0.075%	72.1%
C/C(Cn1nnc([N+](=O)[O-])n1)=N\NC(=O)c1ccccc1O	43.8%	51%
COc1ccc(-c2cc3nc4n(c(=O)c3s2)CCC4)cc1	71.1%	70.4%

From PubChem BioAssay
